Compounds without any hit were thinned out: in the full panel of roughly 83,000, 20% have a hit.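 Plates (96-well) were seeded with cells, treated with compound at one concentration, and incubated for 48 hours before percent growth was determined.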 Activity calls are given as the source filed them. Rule for the calls: active = growth percent below 10; inactive = the rest.

For the first assay, the system named is RXF 393 renal. As to the kind of experiment: NCI-60 one-dose screen, 48 h (100 = growth as untreated, 0 = no growth, -100 = all killed). The following applies: 10 µM.
With `COc1ccc(C2c3sc4ccc(C)cc4c3Oc3nc(N)nc(N)c32)cc1` (configuration not stated), the growth is 64.8% (inactive).

On to `Cc1cc(N=C2NC(=O)S/C2=C\c2ccc(F)cc2)n[nH]1`, for which the growth is -37.4% (active).

`Cn1cc(-c2nnc(N)nc2-c2c[nH]c3ccccc23)c2cc(Br)cnc21`: the growth was -20.1% (active).

On to `O=C(CC(=O)Nc1ccc(Oc2ncnc3scc(Nc4n[nH]c(=S)s4)c23)cc1)Nc1ccc(Cl)cc1`, for which the growth is 94.8% (inactive).

On to `O=C1NC2C=CC=CC2/C1=C1/SC(=S)N(C2CC(=O)N(c3ccc(Br)cc3)C2=O)C1=O` (configuration not stated), for which the growth was 109% (inactive).

With `CC1(C)CC(=O)C2=C(C1)N(Cc1ccc(C(=O)O)cc1)C1=C(C(=O)CC(C)(C)C1)C2c1ccc(Cl)cc1`, the growth is 111% (inactive).

Regarding `Cc1ccc2c(c1)C(=O)/C(=C/c1ccc([N+](=O)[O-])cc1)S2`, the growth is 109% (inactive).

Turning to `O=C(Nc1ccc(OCc2ccc(Cl)cc2)cc1)Nc1ccc(Cl)c(C(F)(F)F)c1`, the growth is -21% (active).

Take `Cn1cc(-c2nc(N)nnc2-c2c[nH]c3ccccc23)c2cc(Br)cnc21`: the growth was 6.16% (active).

As to `O=C(CSc1nc2ccccc2c(=O)n1-c1ccc(Cl)cc1)Nc1ccc(-c2nc3ccccc3[nH]2)cc1`, the growth is -35.1% (active).

Take `Cc1ccc2c(c1)C(=O)/C(=C/c1c[nH]c3ccccc13)S2`: the growth was -28.1% (active).

On to `COc1cc(C2CC(c3ccc(Oc4ccc(Cl)cc4)cc3)=NN2c2nc(-c3ccc(Cl)cc3)c(C#N)c(N3CCOCC3)n2)cc(OC)c1OC` (configuration not stated), for which the growth was 107% (inactive).

Turning to `O=C(Nc1ccc(OCC(=O)c2ccc(Cl)cc2)cc1)Nc1ccc(Cl)c(C(F)(F)F)c1`, the growth was -60.8% (active).

`Cc1ccc2sc3c(c2c1)Oc1nc[nH]c(=O)c1C3c1cccc(F)c1` (configuration not stated): the growth is 109% (inactive).

For `Cc1cc(N=C2NC(=O)/C(=C/c3cc(C(C)(C)C)c(O)c(C(C)(C)C)c3)S2)n[nH]1`, the growth is -38.6% (active).

As to `COc1ccc(C2c3sc4ccc(C)cc4c3Oc3nc[nH]c(=O)c32)cc1` (configuration not stated), the growth is 85.7% (inactive).

For `COc1cccc(C(=O)CSc2nc(-c3ccc(OCc4ccccc4)c(OC)c3)c(C#N)c(=O)[nH]2)c1`, the growth was 93% (inactive).

In the case of `Cc1ccc(COc2ccc(NC(=O)Nc3ccc(Cl)c(C(F)(F)F)c3)cc2)cc1`, the growth was 75.5% (inactive).

As for `CC(C)(C)c1cc(/C=C2\S/C(=N/c3ncn[nH]3)NC2=O)cc(C(C)(C)C)c1O`, the growth is -17.5% (active).

`Cn1cc(/C=C(/SS/C(=C/c2cn(C)c3cccc(C(=O)O)c23)C(=O)O)C(=O)O)c2c(C(=O)O)cccc21`: the growth is 112% (inactive).

Take `COc1ccc(C(=O)COc2ccc(NC(=O)Nc3ccccc3)cc2)cc1`: the growth was 82.8% (inactive).

With `CCn1c(SCC(=O)Nc2ccc(-c3nc4ccccc4[nH]3)cc2)nc2ccccc2c1=O`, the growth is -87.1% (active).

With `O=C(Nc1ccc(OCc2ccc(F)cc2)cc1)Nc1ccc(Cl)c(C(F)(F)F)c1`, the growth is -24.3% (active).

In the case of `O=C(CC(=O)Nc1ccc(Oc2ncnc3scc(Nc4n[nH]c(=S)s4)c23)cc1)Nc1ccc(Br)cc1`, the growth is 129% (inactive).

As for `COc1ccc(C(=O)COc2ccc(NC(=O)Nc3ccc(Cl)c(C(F)(F)F)c3)cc2)cc1`, the growth was -52.1% (active).

`O=C(Nc1ccc(Oc2ncnc3scc(Nc4n[nH]c(=S)s4)c23)cc1)C1(C(=O)Nc2cccc(C(F)(F)F)c2)CC1`: the growth was 118% (inactive).

Turning to `O=C1NC(=S)S/C1=C\c1cn(-c2ccccc2)nc1-c1ccc([N+](=O)[O-])cc1`, the growth is 3.42% (active).

Consider `O=C(CSc1nc2ccccc2c(=O)n1-c1ccc(Cl)cc1)Nc1ccc(-c2nc3ccc([N+](=O)[O-])cc3[nH]2)cc1`, for which the growth is -5.28% (active).

Another assay concerns SF-268 CNS. The assay is described as above. The following applies: 10 µM.
With `COc1ccc(C2c3sc4ccc(C)cc4c3Oc3nc(N)nc(N)c32)cc1` (configuration not stated), the growth was 88.6% (inactive).

On to `Cc1cc(N=C2NC(=O)S/C2=C\c2ccc(F)cc2)n[nH]1`, for which the growth was 29% (inactive).

Take `Cn1cc(-c2nnc(N)nc2-c2c[nH]c3ccccc23)c2cc(Br)cnc21`: the growth was 57.4% (inactive).

On to `O=C(CC(=O)Nc1ccc(Oc2ncnc3scc(Nc4n[nH]c(=S)s4)c23)cc1)Nc1ccc(Cl)cc1`, for which the growth is 85% (inactive).

In the case of `O=C1NC2C=CC=CC2/C1=C1/SC(=S)N(C2CC(=O)N(c3ccc(Br)cc3)C2=O)C1=O` (configuration not stated), the growth is 95.7% (inactive).

Take `CC1(C)CC(=O)C2=C(C1)N(Cc1ccc(C(=O)O)cc1)C1=C(C(=O)CC(C)(C)C1)C2c1ccc(Cl)cc1`: the growth is 106% (inactive).

As to `Cc1ccc2c(c1)C(=O)/C(=C/c1ccc([N+](=O)[O-])cc1)S2`, the growth is 96.4% (inactive).

For `O=C(Nc1ccc(OCc2ccc(Cl)cc2)cc1)Nc1ccc(Cl)c(C(F)(F)F)c1`, the growth is 43.3% (inactive).

`Cn1cc(-c2nc(N)nnc2-c2c[nH]c3ccccc23)c2cc(Br)cnc21`: the growth is 20.3% (inactive).

For the compound `O=C(CSc1nc2ccccc2c(=O)n1-c1ccc(Cl)cc1)Nc1ccc(-c2nc3ccccc3[nH]2)cc1`, the growth was -33.3% (active).

Turning to `Cc1ccc2c(c1)C(=O)/C(=C/c1c[nH]c3ccccc13)S2`, the growth is 44.9% (inactive).

Regarding `COc1cccc(O)c1/C=C1\SCc2cc3c(OC)cccc3[o+]c21`, the growth is 103% (inactive).

In the case of `COc1cc(C2CC(c3ccc(Oc4ccc(Cl)cc4)cc3)=NN2c2nc(-c3ccc(Cl)cc3)c(C#N)c(N3CCOCC3)n2)cc(OC)c1OC` (configuration not stated), the growth was 104% (inactive).

Take `O=C(Nc1ccc(OCC(=O)c2ccc(Cl)cc2)cc1)Nc1ccc(Cl)c(C(F)(F)F)c1`: the growth was 46.5% (inactive).

Regarding `Cc1ccc2sc3c(c2c1)Oc1nc[nH]c(=O)c1C3c1cccc(F)c1` (configuration not stated), the growth was 104% (inactive).

Take `Cc1cc(N=C2NC(=O)/C(=C/c3cc(C(C)(C)C)c(O)c(C(C)(C)C)c3)S2)n[nH]1`: the growth was 32.7% (inactive).

`COc1ccc(C2c3sc4ccc(C)cc4c3Oc3nc[nH]c(=O)c32)cc1` (configuration not stated): the growth is 89.7% (inactive).

In the case of `COc1cccc(C(=O)CSc2nc(-c3ccc(OCc4ccccc4)c(OC)c3)c(C#N)c(=O)[nH]2)c1`, the growth is 97.4% (inactive).

On to `Cc1ccc(COc2ccc(NC(=O)Nc3ccc(Cl)c(C(F)(F)F)c3)cc2)cc1`, for which the growth was 86.2% (inactive).

Regarding `CC(C)(C)c1cc(/C=C2\S/C(=N/c3ncn[nH]3)NC2=O)cc(C(C)(C)C)c1O`, the growth was 23.3% (inactive).

With `Cn1cc(/C=C(/SS/C(=C/c2cn(C)c3cccc(C(=O)O)c23)C(=O)O)C(=O)O)c2c(C(=O)O)cccc21`, the growth was 101% (inactive).

Regarding `COc1ccc(C(=O)COc2ccc(NC(=O)Nc3ccccc3)cc2)cc1`, the growth is 91.6% (inactive).

In the case of `CCn1c(SCC(=O)Nc2ccc(-c3nc4ccccc4[nH]3)cc2)nc2ccccc2c1=O`, the growth was -29.4% (active).

Take `O=C(Nc1ccc(OCc2ccc(F)cc2)cc1)Nc1ccc(Cl)c(C(F)(F)F)c1`: the growth is 39% (inactive).

Consider `O=C(CC(=O)Nc1ccc(Oc2ncnc3scc(Nc4n[nH]c(=S)s4)c23)cc1)Nc1ccc(Br)cc1`, for which the growth was 98.7% (inactive).

In the case of `COc1ccc(C(=O)COc2ccc(NC(=O)Nc3ccc(Cl)c(C(F)(F)F)c3)cc2)cc1`, the growth was 37.9% (inactive).

With `O=C(Nc1ccc(Oc2ncnc3scc(Nc4n[nH]c(=S)s4)c23)cc1)C1(C(=O)Nc2cccc(C(F)(F)F)c2)CC1`, the growth is 102% (inactive).

As to `O=C1NC(=S)S/C1=C\c1cn(-c2ccccc2)nc1-c1ccc([N+](=O)[O-])cc1`, the growth is 42.7% (inactive).

Consider `O=C(CSc1nc2ccccc2c(=O)n1-c1ccc(Cl)cc1)Nc1ccc(-c2nc3ccc([N+](=O)[O-])cc3[nH]2)cc1`, for which the growth was 38.4% (inactive).
